Laboratory results as given in PubChem BioAssay (NCATS).
Results filed as inconclusive are left out. Active and inactive are the calls of the source. The call rests on the fitted dose curve; in most records, active means well fitted curve in the direction sought with a large enough effect; inconclusive means small, poorly fitted or top-dose-only effect, or another doubt; inactive means no such curve, though single readings can be large or run the other way.

Test: qHTS Assay for Identifying Gametocytocidal Compounds (AID 743244);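 on max response: actives lower the fluorescent signal which means gametocytes are killed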
Conditions: P. falciparum 3D7 stage III-V gametocytes, alamarBlue, 72 h; max response: active compounds read low
In short: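 A resazurin-based viability read-out was applied to mature P. falciparum gametocytes: 72 h compound treatment, then 24 h dye incubation, with falling fluorescence signalling gametocytocidal effect.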
On the % scale 0 is the no-effect control and ±100 the full control effect; potency means the concentration at half of the fitted maximal effect.

SMILES	max response	Potency
CCOC(=O)COc1ccc2c(C)c(CCN(CC)CC)c(=O)oc2c1Cl	-0.591% (inactive)	
CCOC(=O)[C@H](CCc1ccccc1)N[C@@H](C)C(=O)N1Cc2ccccc2C[C@H]1C(=O)O	4.65% (inactive)	
CCN1CCCC1=O	5.59% (inactive)	
COc1c(C)c2c(c(O)c1C/C=C(\C)CCC(=O)O)C(=O)OC2	31.6% (inactive)	
CC1(C)O[C@@H]2C[C@H]3[C@@H]4CCC5=CC(=O)CC[C@]5(C)[C@@]4(F)[C@@H](O)C[C@]3(C)[C@]2(C(=O)CCl)O1		8.91 µM (active)
NCCC(O)(P(=O)(O)O)P(=O)(O)O	1.74% (inactive)	
CC1(C)O[C@@H]2C[C@H]3[C@@H]4C[C@H](F)C5=CC(=O)C=C[C@]5(C)[C@H]4[C@@H](O)C[C@]3(C)[C@]2(C(=O)CO)O1	-4.1% (inactive)	
C[C@H](CCC(=O)O)[C@H]1CC[C@H]2[C@@H]3C(=O)C[C@@H]4CC(=O)CC[C@]4(C)[C@H]3CC(=O)[C@]12C	6.84% (inactive)	
CC(C)(C(=O)c1cccnc1)c1cccnc1	4.59% (inactive)	
COc1ccc(CCN2CCC(Nc3nc4ccccc4n3Cc3ccc(F)cc3)CC2)cc1		3.16 µM (active)
CC(=O)OCC(=O)[C@@]1(O)CC[C@H]2[C@@H]3CCC4=CC(=O)C=C[C@]4(C)[C@H]3[C@@H](O)C[C@@]21C	-0.763% (inactive)	
COc1ccc(/C=C/C(=O)c2ccc(OC)cc2OC)cc1	-14.8% (inactive)	
CCN1CCC[C@H]1CNC(=O)c1c(OC)ccc(Br)c1OC	-8.08% (inactive)	
